This is a sample that favours compounds with a hit; in the whole collection about 4.3% have one here.
UBC13 polyUb – UBC13 polyubiquitin chain formation inhibitors, primary screen, biochemical, TR-FRET, uHTS; inhibition, % at 20 µM; actives 0.47% (n = 330,000); Ubiquitin-conjugating enzyme E2 N (Homo sapiens), P61088; in the data active = inhibition above about 45%, passing the limit was not always enough; inconclusive = no clear call, values can overlap the other calls
Target sequence (P61088 whole entry, looked up): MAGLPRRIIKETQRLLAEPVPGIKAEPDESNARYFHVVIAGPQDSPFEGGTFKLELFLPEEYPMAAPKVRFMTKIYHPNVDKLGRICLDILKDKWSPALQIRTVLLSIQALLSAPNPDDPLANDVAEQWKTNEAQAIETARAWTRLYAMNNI
GRIN3A LBD mod – binders of NR3A ligand-binding domain, primary screen, biophysical, differential scanning fluorimetry, uHTS | NR3A LBD differential scanning fluorimetry, Tm shift; 0% = protein alone, 100% = glycine-bound protein | actives 2.5% (n = 340,000) | Tm shift relative to glycine control, % at 25 µM | Glutamate receptor ionotropic, NMDA 3A (GRIN3A) ligand-binding domain;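 active = melting temperature shift of at least 10% of the positive control shift, at one fixed dose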
dFosB activator – activators of delta FosB homodimer, primary screen, biochemical, fluorescence polarization, TAMRA-CDK5 oligo, single point. Protein FosB (Mus musculus), P13346. purified delta FosB; percent of positive-control signal above neutral wells. activation, % at 25 µM. actives 0.99% (n = 340,000). AID 493131, 2011;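 active = mean activation above about 17%, with every replicate also reaching it, limit read from the data, passing the limit was not always enough; inconclusive = only one of the two conditions met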
Target sequence (P13346 whole entry, looked up): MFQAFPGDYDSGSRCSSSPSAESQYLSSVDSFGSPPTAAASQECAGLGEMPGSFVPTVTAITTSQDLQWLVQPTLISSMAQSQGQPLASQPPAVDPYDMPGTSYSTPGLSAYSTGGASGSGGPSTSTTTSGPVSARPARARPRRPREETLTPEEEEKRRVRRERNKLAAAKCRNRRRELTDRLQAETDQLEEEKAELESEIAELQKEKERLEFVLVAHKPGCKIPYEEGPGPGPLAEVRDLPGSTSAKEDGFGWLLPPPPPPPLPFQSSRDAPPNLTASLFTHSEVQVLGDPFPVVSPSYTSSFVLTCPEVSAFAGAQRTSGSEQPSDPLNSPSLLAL
NALP1 inh – NALP1 inflammasome inhibitors in reconstituted yeast, colorimetric, S. cerevisiae, triplicate retest | actives 0.61% (n = 280,000) | inhibition, % at 10 µM | AID 2071, 2009 | S. cerevisiae NALP1/ASC/caspase-1 growth, X-gal OD620, 72 h; in the data active = inhibition mostly above about 24%, no sharp cut-off; inactive = mostly below about 32%
Yeast superoxide – reduction of superoxide in aged yeast, primary screen, HTS | superoxide response (% of plate mean), % at 10 µM | actives 0.18% (n = 330,000) | S. cerevisiae aged cells, superoxide DHE fluorescence; active compounds read low;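 active = superoxide response under a set limit, about three screen SD below normal, cut at about 65% in these data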;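 also: yeast aged for seven days with compound at 30 °C before DHE staining; 100% = average MFI of all compound-treated wells on the plate with controls excluded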
* hit, by the source's call; ? = inconclusive; . = no result given.

SMILES	UBC13 polyUb	GRIN3A LBD mod	dFosB activator	NALP1 inh	Yeast superoxide
CCOc1cccc(-c2c(C(=O)N/N=C/c3ccc(C)s3)nnn2-c2nonc2N)c1	-11	21*	-2	-2	107
CCOC(=O)c1ccc(N2Cc3ccccc3C2=N)cc1	3	-6	-3	40*	94
CC(C)NCC(O)Cn1c2c(c3ccccc31)CCc1c-2cnn1-c1ccccc1 (stereo unspecified)	42	-5	-8	22*	83
Cc1nc(C)c(CCNC(=O)c2ccc(C(F)(F)F)cc2)s1	9	16*	-3	22	98
Fc1ccccc1Cn1cc(C(=S)N2CCOCC2)c2ccccc21	-6	0	-6	.	70
NNC(=O)c1c(O)c2cccc3c2n(c1=O)CCC3	6	-1	-7	15	94
C[C@H]1CCC[C@@]2(O[C@@H](CCO)C[C@@H](O)[C@@H]2O)O1	2	0	6	5	.
COc1ccccc1N1CCN(C(=O)c2ccc(-c3ccccc3)cc2)CC1	2	-2	-16	-51	82
COc1cc(C(=O)Nc2ccc(-c3nnc(-c4ccco4)o3)cc2)cc(OC)c1OC	-5	30*	-10	-7	91
O=C(NCCc1ccccc1)C(c1ccc(F)cc1)N(C(=O)c1csnn1)C1CC1 (stereo unspecified)	6	-1	-7	-1	104
S=C(NCC1CCCO1)NC12CC3CC(CC(C3)C1)C2 (stereo unspecified)	4	0	-5	20*	76
S=c1nc2[nH]c3ccccc3c2n[nH]1	.	20*	2	.	.
COc1cccc(NC(=O)CSc2nnc(NC(=O)C3CCC3)s2)c1	1	12*	-1	22	103
C(=Nc1ccc(Nc2ccccc2)cc1)c1ccc2ccccc2c1	.	-13	-1	29	87
CC(C)c1ccc(NC(=O)Cn2nnc(C(=O)NCc3ccco3)c2N)cc1	-6	12*	7	19	85
C/C(=N\NC(=O)C(=O)Nc1cc(C)ccc1C)c1ccncc1	5	0	-12	-15	91
CCS(=O)(=O)Nc1ccc(-c2nnc(SCC(=O)OC)o2)cc1	-5	1	-3	3	90
COc1cccc(NC(=O)C(Sc2nnc(Nc3ccccc3C)s2)c2ccccc2)c1 (stereo unspecified)	8	11*	-10	32	106
COc1ccc(OC)c(-c2csc(NC(=O)COC(=O)c3ccc(NC(=O)CC#N)cc3)n2)c1	-27	13*	-11	.	147
Oc1ccc(/C=N/N=C/c2ccc(O)c(O)c2)cc1O	-11	28*	2	-23	100
COc1ccc(CCNC(=O)CCNC(=O)N2CC(=O)Nc3ccccc32)cc1	6	-1	4	-8	104
C=CCC[C@H](Cc1ccc(F)cc1)C(=O)OC[C@H](Cc1c[nH]c2ccccc12)NC(=O)[C@@H](CC=C)CC(=O)N[C@H](CO)Cc1ccccc1	15	8	2	.	77
COCCNC(=O)CCC1CCN(Cc2ccc(-c3ccccc3)cc2)CC1	5	-1	-5	12	91
COc1ccc(NC(=O)CNc2cccc(S(=O)(=O)N3CCCCCC3)c2)c([N+](=O)[O-])c1	7	-4	-2	.	84
CCOC(=O)C(=O)Nc1ccc(S(=O)(=O)Nc2nccs2)cc1	5	1	0	6	90
SMILES	UBC13 polyUb	GRIN3A LBD mod	dFosB activator	NALP1 inh	Yeast superoxide
CNC(CC(=O)c1ccc([N+](=O)[O-])cc1)C(Cl)(Cl)Cl (stereo unspecified)	.	-1	-7	115*	108
Cn1cc(CN2CCN(c3ccccc3)CC2)c2ccccc21	9	2	2	26*	92
O=C(CC(=O)N/N=C/c1c(Cl)cccc1Cl)NCc1cccnc1	7	0	-1	1	101
Cc1nnsc1S(=O)c1ccc(Br)cc1 (stereo unspecified)	2	-1	6	-3	109
CCN(CC)c1ccc(/C=N/NC(=O)c2cc3ccccc3[nH]2)cc1	-8	14*	10	2	102
Nc1[nH]n2c(=O)cc(-c3ccccc3)nc2c1N=Nc1ccc2c(c1)OCO2	-82	.	.	42*	89
CCOc1ccc(C(=O)OCCN(CC)CC)cc1	-6	0	-7	-2	97
Cc1ccc(S(=O)(=O)NCc2ccc(C(=O)NC3CCC(O)CC3)cc2)cc1C (stereo unspecified)	0	0	-2	.	83
Cc1ccc(S(=O)(=O)N(CC(=O)Nc2ccc(Cl)c([N+](=O)[O-])c2)C2CCCCC2)cc1	-1	11*	0	17	105
O=C1NC(=S)S/C1=C\c1cc(Cl)cc(Cl)c1O	.	17*	2	.	.
COc1ccc(CCN(C)C(=S)Nc2cccc(C)c2)cc1OC	2	-4	-2	4	89
O=C(Nn1c(O)c(C=C2N=c3ccccc3=N2)sc1=S)c1ccc(Cl)cc1	-23	32*	-2	13	113
O=C(CC(Nc1ccccc1)C(=O)O)c1ccccc1 (stereo unspecified)	0	36*	2	-11	95
O=C(Nc1cccc(O)c1)c1cc(-c2ccccc2Cl)on1	2	30*	2	17	104
Cc1ccccc1NC1=NS(=O)(=O)c2ccccc21	2	-1	5	21	88
COc1ccc(Nc2nc(=O)c3cc([N+](=O)[O-])ccc3s2)cc1	.	13*	11	.	.
Cc1cc2nc(CO)[nH]c2cc1C	6	15*	-3	14	97
Nc1c2c(nc3ccc(Br)cc13)N(c1ccccc1)CC2	36	10*	-31	3	93
Cc1ccc(CN2CCN(CC3CC4C=CC3C4)CC2)cc1 (stereo unspecified)	-4	1	-2	20	95
O=C(N/N=C/c1ccc(O)c(Br)c1)c1cc2c(ccc3ccccc32)o1	-2	35*	15	13	103
CNC(=S)N/N=C/c1cc(Br)cc(Br)c1O	-22	-3	-2	54*	111
CCOc1ccc(NC(=O)C(C)Oc2ccccc2C(=O)Nc2cccc(Cl)c2Cl)cc1 (stereo unspecified)	-10	12*	-5	5	91
COc1ccc2cc3c(N)nn(C(=O)c4ccc(Cl)c([N+](=O)[O-])c4)c3nc2c1	-12	22*	-3	37	81
O=C1NC2(CCCCC2)C(=O)N1CCS(=O)(=O)Oc1ccccc1	-3	12*	-2	2	107
COc1ccc(C(=O)Nc2cnn(Cc3c(F)cccc3Cl)c2)cc1OC	-2	-1	-3	.	100
CCOC(=O)c1sc(NC(=O)Nc2ccc(F)cc2)nc1C	11	0	-9	33	99
O=C(COc1ccc(F)cc1Br)NCc1nnc2ccccn12	-10	0	0	.	104

High-throughput results: PubChem BioAssay, several laboratories
